Of roughly 8,800 targets only a part is listed; those with a hit were picked by preference. About 0.5% of all pairs of compound and target were hits.

Sequence of UniProt Q13322 (Q13322 whole entry, looked up): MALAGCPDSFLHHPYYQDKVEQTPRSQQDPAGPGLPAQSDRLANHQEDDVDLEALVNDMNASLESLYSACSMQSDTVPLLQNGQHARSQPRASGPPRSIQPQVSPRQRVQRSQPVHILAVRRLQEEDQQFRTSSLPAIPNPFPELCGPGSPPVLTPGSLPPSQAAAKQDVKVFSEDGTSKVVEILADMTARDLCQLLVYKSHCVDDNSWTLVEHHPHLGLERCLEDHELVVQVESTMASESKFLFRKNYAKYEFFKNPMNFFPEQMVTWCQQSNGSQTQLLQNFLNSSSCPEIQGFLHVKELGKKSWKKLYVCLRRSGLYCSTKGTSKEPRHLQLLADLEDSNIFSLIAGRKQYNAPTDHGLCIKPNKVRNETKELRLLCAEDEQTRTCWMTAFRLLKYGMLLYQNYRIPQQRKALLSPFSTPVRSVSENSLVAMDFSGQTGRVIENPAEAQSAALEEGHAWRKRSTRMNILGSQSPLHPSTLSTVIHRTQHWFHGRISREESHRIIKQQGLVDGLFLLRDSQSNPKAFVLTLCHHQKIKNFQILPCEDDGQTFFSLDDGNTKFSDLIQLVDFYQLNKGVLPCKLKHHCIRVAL
Sequence of UniProt Q9Y6M1 (Q9Y6M1 whole entry, looked up): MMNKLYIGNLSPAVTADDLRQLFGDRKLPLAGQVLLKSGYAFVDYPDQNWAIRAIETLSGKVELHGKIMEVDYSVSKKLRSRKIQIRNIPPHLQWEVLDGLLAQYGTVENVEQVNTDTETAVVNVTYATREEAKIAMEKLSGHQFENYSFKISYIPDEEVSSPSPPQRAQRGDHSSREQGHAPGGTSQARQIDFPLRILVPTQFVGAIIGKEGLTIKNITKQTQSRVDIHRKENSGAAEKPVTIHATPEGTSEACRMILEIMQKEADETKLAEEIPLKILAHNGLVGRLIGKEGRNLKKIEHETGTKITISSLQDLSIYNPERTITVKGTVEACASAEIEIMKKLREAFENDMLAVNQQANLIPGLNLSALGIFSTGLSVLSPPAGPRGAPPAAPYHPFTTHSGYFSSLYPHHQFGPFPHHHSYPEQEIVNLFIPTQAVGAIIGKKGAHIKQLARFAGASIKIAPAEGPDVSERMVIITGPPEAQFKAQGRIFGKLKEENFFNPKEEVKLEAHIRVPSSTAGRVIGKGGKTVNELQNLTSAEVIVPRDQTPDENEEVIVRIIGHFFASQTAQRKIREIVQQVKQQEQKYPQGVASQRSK
Sequence of UniProt Q49A26 (Q49A26 whole entry, looked up): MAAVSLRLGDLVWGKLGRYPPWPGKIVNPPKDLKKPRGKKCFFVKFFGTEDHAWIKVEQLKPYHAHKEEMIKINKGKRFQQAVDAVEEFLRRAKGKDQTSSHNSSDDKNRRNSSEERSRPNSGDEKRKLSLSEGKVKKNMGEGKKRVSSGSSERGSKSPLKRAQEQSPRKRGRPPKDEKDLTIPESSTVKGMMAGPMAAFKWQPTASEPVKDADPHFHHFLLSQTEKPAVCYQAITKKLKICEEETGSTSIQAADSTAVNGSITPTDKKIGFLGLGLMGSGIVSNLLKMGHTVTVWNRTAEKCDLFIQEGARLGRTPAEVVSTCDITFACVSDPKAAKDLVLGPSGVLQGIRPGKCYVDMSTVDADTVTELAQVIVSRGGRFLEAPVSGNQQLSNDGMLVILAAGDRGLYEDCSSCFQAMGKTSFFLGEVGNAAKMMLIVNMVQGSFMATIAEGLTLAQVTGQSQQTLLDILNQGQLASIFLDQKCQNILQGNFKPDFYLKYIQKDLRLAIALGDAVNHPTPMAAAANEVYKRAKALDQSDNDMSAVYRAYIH
Sequence of UniProt Q92769 (Q92769 whole entry, looked up): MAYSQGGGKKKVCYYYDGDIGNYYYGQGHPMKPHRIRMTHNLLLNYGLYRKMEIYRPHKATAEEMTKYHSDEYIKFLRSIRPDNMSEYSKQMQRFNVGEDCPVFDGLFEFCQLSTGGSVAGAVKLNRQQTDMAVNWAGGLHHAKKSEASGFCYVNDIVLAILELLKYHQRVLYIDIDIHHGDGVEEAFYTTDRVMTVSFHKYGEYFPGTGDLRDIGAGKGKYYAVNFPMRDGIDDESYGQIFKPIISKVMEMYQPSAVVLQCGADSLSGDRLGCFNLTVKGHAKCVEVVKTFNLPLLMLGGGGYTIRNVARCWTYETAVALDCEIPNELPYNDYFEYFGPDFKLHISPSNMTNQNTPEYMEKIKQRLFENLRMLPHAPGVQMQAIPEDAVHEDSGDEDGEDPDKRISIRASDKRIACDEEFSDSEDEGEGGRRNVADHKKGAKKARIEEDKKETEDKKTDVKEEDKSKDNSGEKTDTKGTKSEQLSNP
Sequence of UniProt Q9NSE4 (Q9NSE4 whole entry, looked up): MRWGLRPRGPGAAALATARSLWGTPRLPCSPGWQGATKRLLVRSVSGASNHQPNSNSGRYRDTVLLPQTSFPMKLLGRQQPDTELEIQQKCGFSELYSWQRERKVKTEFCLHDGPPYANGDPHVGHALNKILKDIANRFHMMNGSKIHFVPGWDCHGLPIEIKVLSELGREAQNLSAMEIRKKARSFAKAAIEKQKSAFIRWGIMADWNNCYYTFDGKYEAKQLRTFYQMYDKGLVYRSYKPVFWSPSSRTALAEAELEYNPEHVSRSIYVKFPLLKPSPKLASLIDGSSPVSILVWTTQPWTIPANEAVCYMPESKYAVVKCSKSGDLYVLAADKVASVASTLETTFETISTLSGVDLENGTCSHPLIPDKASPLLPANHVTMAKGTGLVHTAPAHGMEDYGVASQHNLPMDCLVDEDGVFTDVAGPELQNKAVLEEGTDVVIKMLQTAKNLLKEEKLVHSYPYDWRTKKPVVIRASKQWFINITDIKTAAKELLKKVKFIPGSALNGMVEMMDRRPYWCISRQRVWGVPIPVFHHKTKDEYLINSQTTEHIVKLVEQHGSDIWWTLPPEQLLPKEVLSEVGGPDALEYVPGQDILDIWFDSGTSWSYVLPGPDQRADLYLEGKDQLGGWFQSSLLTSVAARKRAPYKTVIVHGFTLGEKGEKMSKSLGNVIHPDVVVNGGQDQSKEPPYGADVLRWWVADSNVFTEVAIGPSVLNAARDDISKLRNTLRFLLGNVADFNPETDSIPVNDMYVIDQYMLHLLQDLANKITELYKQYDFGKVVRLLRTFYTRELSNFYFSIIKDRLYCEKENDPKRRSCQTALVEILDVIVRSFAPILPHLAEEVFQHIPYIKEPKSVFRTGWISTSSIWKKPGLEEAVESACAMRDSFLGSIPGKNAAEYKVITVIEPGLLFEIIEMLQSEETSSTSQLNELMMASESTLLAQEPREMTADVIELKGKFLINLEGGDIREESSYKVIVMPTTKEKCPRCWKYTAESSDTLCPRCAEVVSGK
Sequence of UniProt P13598 (P13598 whole entry, looked up): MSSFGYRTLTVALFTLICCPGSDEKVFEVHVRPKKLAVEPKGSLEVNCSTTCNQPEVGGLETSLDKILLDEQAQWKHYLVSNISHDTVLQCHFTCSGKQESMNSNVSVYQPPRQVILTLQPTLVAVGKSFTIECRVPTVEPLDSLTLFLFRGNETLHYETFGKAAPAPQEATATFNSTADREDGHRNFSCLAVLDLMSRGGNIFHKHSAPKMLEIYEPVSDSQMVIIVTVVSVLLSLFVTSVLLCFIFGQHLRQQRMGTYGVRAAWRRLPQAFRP
Sequence of UniProt Q8WVV9 (Q8WVV9 whole entry, looked up): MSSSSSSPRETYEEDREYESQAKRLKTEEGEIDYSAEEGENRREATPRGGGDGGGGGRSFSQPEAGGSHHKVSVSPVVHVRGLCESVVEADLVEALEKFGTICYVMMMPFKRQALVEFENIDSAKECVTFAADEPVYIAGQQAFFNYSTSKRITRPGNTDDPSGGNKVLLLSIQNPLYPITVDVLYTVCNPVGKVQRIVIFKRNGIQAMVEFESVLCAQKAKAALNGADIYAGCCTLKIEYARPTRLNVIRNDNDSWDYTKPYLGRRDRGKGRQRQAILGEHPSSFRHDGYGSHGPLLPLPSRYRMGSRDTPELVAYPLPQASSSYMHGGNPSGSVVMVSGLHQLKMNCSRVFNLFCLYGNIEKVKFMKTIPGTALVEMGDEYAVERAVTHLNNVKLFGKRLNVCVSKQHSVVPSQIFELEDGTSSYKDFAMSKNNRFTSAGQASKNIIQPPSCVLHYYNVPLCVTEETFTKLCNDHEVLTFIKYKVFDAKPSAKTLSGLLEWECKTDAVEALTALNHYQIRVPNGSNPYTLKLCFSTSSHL
Sequence of UniProt Q96SY0 (Q96SY0 whole entry, looked up): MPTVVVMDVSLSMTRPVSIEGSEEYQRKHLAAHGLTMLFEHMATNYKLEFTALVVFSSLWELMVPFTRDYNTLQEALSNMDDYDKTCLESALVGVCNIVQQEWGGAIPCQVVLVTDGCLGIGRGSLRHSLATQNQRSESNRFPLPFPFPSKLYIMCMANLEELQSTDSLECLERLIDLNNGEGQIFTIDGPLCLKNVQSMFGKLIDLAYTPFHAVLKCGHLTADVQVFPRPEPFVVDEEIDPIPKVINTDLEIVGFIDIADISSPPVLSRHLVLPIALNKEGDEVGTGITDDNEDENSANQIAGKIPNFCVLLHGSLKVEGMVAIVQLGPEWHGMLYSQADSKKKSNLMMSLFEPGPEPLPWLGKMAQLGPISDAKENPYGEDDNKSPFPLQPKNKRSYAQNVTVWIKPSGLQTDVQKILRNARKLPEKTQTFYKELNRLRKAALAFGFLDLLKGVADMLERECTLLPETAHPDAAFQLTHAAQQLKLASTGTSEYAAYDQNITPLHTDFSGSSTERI
Sequence of UniProt Q99795 (Q99795 whole entry, looked up): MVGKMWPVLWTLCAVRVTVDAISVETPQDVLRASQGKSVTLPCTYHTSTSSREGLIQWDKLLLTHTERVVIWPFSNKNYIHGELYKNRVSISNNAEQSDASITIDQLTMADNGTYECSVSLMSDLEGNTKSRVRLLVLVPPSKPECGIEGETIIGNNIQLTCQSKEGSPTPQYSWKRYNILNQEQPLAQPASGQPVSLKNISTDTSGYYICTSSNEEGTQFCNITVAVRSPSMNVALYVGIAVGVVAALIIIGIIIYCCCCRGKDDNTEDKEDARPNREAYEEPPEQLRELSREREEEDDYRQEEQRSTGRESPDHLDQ

Compound in this assay: Cc1sc2c(c1C)C(c1ccc(Cl)cc1)=N[C@@H](CC(=O)OC(C)(C)C)c1nnc(C)n1-2
The experiment in a line: log2 fold change, soluble protein after heating vs DMSO (PISA); higher = thermal stabilisation; K562 lysate, 10 uM; active = over 0.2 and 3.5 SD of the protein, either way, in both replicates (recomputed). The procedure, abridged: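 Values give the log-two fold change in thermal stability against solvent controls, from duplicates. Crude K562 extract at 1 mg/mL protein, made by dounce homogenisation in PBS pH 7.4 with 1 mM MgCl2, was treated with 10 μM compound for 30 min. After 3 min heating across 48°C-58°C, aliquots were pooled, adjusted to 0.5% NP-40 at 4°C and centrifuged at 21,000xg for 90 min. The supernatant was measured by TMTpro 16plex LC-MS/MS with channel sums equalised.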
GTF2A1 (UniProt P52655): the log2 fold change is -0.057 (inactive).

With HECTD3 (UniProt Q5T447), the log2 fold change was 0.034 (inactive).

As to IARS2 (UniProt Q9NSE4), the log2 fold change is 0.028 (inactive).

Take GLUD2 (UniProt P49448): the log2 fold change was 0.019 (inactive).

Turning to INTS14 (UniProt Q96SY0), the log2 fold change was 0.007 (inactive).

On to HMBOX1 isoform 5 (UniProt Q6NT76), for which the log2 fold change was 0.027 (inactive).

As to IGF2BP2 (UniProt Q9Y6M1), the log2 fold change is 0.022 (inactive).

As to HDHD5 (UniProt Q9BXW7), the log2 fold change is -0.05 (inactive).

As for HEATR6 (UniProt Q6AI08), the log2 fold change is 0.008 (inactive).

Turning to HADHB (UniProt P55084), the log2 fold change was 0.167 (inactive).

On to GRB10 (UniProt Q13322), for which the log2 fold change was 0.045 (inactive).

On to GSTZ1 (UniProt G3V4T6), for which the log2 fold change is 0.062 (inactive).

As to HNRNPM (UniProt M0QZM1), the log2 fold change was 0.152 (inactive).

In the case of HDAC2 (UniProt Q92769), the log2 fold change is 0.02 (inactive).

In the case of GPA33 (UniProt Q99795), the log2 fold change was -0.248 (inactive).

Take IMPDH2 (UniProt P12268): the log2 fold change is 0.045 (inactive).

Consider HDAC1 (UniProt Q13547), for which the log2 fold change was -0.025 (inactive).

GLYR1 (UniProt Q49A26): the log2 fold change was 0.142 (inactive).

Take HS1BP3 (UniProt Q53T59): the log2 fold change is 0.004 (inactive).

As to HNRNPLL (UniProt Q8WVV9), the log2 fold change was 0.022 (inactive).

ICAM2 (UniProt P13598): the log2 fold change was -0.022 (inactive).

As to HADHA (UniProt P40939), the log2 fold change is 0.117 (inactive).

As for GTF3C5 isoform 3 (UniProt Q9Y5Q8), the log2 fold change is 0.056 (inactive).

For the origin of these results see the supplement of paper PMC10849652.
